A selection: hits, their analogues and other compounds. The true share with any hit is near 3.4%.
HGIII-sPLA2 inh: Blocks human group III sPLA2 activity; AID 743126; inhibition, % at 12.2 µM; QFRET BODIPY PC-A2 liposome hydrolysis, fluorescence; hit rate 0.56% among 370,000;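 active means inhibition above mean plus 3 SD of compounds lying within the high and low control bounds, cut at about 19% in these data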;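 further: 0% = median of test compound wells and 100% = no enzyme DMSO wells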
PLCg1 inh: inhibitors of human phospholipase C gamma1; P19174; purified PLC-gamma1, fluorogenic substrate, fluorescence; inhibition, % at 12.2 µM; hit rate 0.84% among 370,000; in the data active means inhibition above about 9.5%
Target sequence (P19174 whole entry, looked up): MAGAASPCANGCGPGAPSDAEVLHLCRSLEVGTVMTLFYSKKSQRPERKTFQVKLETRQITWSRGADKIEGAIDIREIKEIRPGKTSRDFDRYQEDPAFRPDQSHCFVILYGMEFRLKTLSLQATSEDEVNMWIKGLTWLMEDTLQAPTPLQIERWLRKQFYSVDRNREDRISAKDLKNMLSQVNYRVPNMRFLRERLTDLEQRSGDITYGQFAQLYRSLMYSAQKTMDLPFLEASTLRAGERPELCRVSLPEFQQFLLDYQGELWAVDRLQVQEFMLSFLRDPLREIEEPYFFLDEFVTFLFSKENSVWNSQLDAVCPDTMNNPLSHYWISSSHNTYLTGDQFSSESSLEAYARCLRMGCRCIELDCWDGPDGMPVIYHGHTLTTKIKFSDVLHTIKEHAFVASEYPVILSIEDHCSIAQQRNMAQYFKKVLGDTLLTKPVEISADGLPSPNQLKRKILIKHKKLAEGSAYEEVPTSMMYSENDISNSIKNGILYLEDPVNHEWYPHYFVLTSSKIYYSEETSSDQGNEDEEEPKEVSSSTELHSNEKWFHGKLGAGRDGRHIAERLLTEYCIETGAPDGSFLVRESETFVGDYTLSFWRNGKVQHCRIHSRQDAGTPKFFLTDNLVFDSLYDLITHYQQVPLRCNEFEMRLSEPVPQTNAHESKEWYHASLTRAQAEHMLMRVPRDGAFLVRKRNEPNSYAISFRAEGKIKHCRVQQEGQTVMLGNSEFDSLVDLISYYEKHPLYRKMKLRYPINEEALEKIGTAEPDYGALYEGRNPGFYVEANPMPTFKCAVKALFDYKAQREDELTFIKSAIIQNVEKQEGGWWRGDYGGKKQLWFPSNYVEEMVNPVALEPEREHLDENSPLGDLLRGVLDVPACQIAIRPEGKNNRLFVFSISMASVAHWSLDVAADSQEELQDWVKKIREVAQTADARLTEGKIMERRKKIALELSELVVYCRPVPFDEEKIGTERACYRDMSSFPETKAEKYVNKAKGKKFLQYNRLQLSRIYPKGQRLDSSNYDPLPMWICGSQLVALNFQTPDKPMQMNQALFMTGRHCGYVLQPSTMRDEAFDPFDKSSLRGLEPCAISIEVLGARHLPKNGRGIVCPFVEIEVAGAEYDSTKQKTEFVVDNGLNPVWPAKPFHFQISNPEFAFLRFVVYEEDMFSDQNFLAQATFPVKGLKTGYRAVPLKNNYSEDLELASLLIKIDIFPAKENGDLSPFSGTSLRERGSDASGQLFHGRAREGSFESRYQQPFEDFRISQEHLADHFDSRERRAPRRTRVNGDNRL
KLK7 zymogen act: activates the human kallikrein-7 zymogen; activation, % at 7 µM; hit rate 0.9% among 370,000; P49862; purified proKLK7, EDANS-DABCYL substrate fluorescence; 100% is mature enzyme control, 0% vehicle; AID 652039;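 active means activation above the mean of all tested compounds plus 3 SD, computed per campaign excluding outliers beyond control limits, cut at about 13% in these data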
PLC-beta3 inh: PLC-beta3 (human) inhibition, primary screen. Q01970. Purified PLC-beta3, fluorogenic substrate, fluorescence. inhibition, % at 12.2 µM. hit rate 0.18% among 370,000; in the data active means inhibition above about 11%;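 further: 0% = median of compound wells on plate and 100% = full blocker control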
ADAM17 inh: inhibitors of human ADAM17; hit rate 0.83% among 370,000; inhibition, % at 6.95 µM; recombinant ADAM17, EDANS/DABCYL FRET peptide cleavage;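 active means inhibition above the mean of compounds lying between control limits plus 3 SD, set per campaign, cut at about 8.5% in these data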;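 further: 0% = DMSO-only wells as the low control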
ADAM10 inh: inhibits human ADAM10; O14672; recombinant ADAM10, EDANS/DABCYL FRET peptide cleavage, 3 h; inhibition, % at 7 µM; hit rate 0.62% among 370,000;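 active means inhibition above a per-campaign cutoff equal to the mean of compounds falling between control-based bounds plus 3 SD, cut at about 20% in these data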;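 further: 0% = DMSO wells while the 100% control is not disclosed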
ADAM10 ctr: inhibits human ADAM10 in ADAM17 exosite counter-screen | shares compounds with ADAM17 inh | AID 743256 | hit rate 47% among 2,900 | inhibition, % at 6.95 µM | recombinant ADAM10, EDANS/DABCYL FRET peptide cleavage, 3 h;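 active means mean inhibition over the triplicate runs exceeds the activity threshold set in the earlier primary screen, cut at about 20% in these data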;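 further: 0% = DMSO wells and 100% = marimastat wells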
ADAM17 confirm: confirmation of inhibitors of human ADAM17; shares compounds with ADAM17 inh; recombinant ADAM17, EDANS/DABCYL QFRET peptide cleavage; inhibition, % at 6.95 µM; hit rate 65% among 2,900;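 active means mean inhibition across replicates above the hit cutoff set in the primary screen, cut at about 8.5% in these data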;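 further: 0% = DMSO wells and 100% = marimastat wells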
* hit, by the source's call; i = inactive; x = not tested or not shown.

SMILES	HGIII-sPLA2 inh	PLCg1 inh	KLK7 zymogen act	PLC-beta3 inh	ADAM17 inh	ADAM10 inh	ADAM10 ctr	ADAM17 confirm
O=C(CCc1ccccc1-c1ccccc1CCNC(=O)c1cccc(F)c1)NCc1ccccc1	8	-1	0	-1	-10	-64	x	x
Nc1ccc(N=Nc2ccccc2)c2ccccc12	6	4	0	-3	0	16	x	x
CCCCN(CCCC)S(=O)(=O)c1ccc(NC(=O)c2cccs2)cc1	-18	1	1	1	12*	16	32*	16*
CCOC(=O)C1=CCN(S(=O)(=O)c2ccc(C)cc2)C1c1ccc(CC)cc1 (configuration not stated)	-2	1	1	1	8.8*	-10	20*	16*
CCCCCCCC(=O)N[C@H]1CC[C@@]23CCCN2C(=O)CCC[C@H]3[C@H]1CCC	4	2	x	1	-4	-4	x	x
CCCN1C/C(=C/c2ccc3c(c2)OCO3)C(=O)/C(=C/c2ccc3c(c2)OCO3)C1	1	-4	1	-1	10*	-7	4	28*
Cc1cc(NC(=O)CSCC(=O)N(c2cccc(Cl)c2)C(C(=O)NC2CCCCC2)c2ccc(O)c(O)c2)no1 (configuration not stated)	-27	8	0	5	9.5*	8	-2	5
CNC(=O)CN1C(=O)c2cccc3cccc1c23	2	-358	3	-349	-27	-84	x	x
Cc1ccc(CNC(=O)C(=O)NCC2OCCCN2S(=O)(=O)c2cccs2)cc1 (configuration not stated)	-8	0	1	-4	11*	4	-2	0
COc1ccc(Cl)cc1NC(=S)NCc1ccccn1	5	-6	1	1	8.7*	8	-4	-1
C=CCNC(=O)c1cc(Cl)ccc1Cl	-3	0	0	2	-3	0	x	x
Cc1cccc(C(=O)Nc2c(-c3ccc(C(F)(F)F)cc3)nc3ncccn23)c1	3	-34	0	-40	-5	-21	x	x
O=C(COc1cccc(Oc2ccccc2)c1)Nc1ccc(SC(F)F)cc1	-23	1	0	-1	10*	18	32*	18*
Cc1ccccc1C(=O)N[C@H](C(=O)N1CCC[C@H]1C(=O)NCCc1ccccc1Cl)C(C)C	-2	2	-1	4	-2	-3	x	x
COCCCNC(=O)c1oc(=O)c2ccccc2c1-c1ccc(C)cc1	-5	-2	0	0	-2	-7	x	x
CC1=CC(C)(C)NC(=S)N1C(C)c1ccccc1 (configuration not stated)	12	-2	-1	-7	-4	0	x	x
O=C(CSc1nnc(-c2cccs2)n1Cc1ccco1)Nc1ccc(OCc2ccccc2)cc1	-15	1	1	4	9.4*	17	23*	12*
Cc1ccnc(SCc2cc(=O)c(OC(=O)c3ccc([N+](=O)[O-])cc3)co2)n1	16	4	x	1	-3	-13	x	x
Nc1[nH]c(C(=O)c2ccccc2)c(-c2ccccc2C(F)(F)F)c1C(=O)NCCc1c[nH]c2ccccc12	-37	-21	-1	-28	9.4*	7	7	5
N#CC1(Cc2ccccc2Cl)c2ccccc2C=CN1C(=O)c1ccccc1 (configuration not stated)	-14	0	-5	0	11*	15	14	9.3*
CCN(CC)c1ccc2ccc(=O)oc2c1	3	i	11	i	-217	i	x	x
CN(CCO)c1ccc2c(c1)Oc1ccccc1CN(Cc1cn(Cc3cccc(C(F)(F)F)c3)nn1)S2(=O)=O	-2	0	0	2	2	17	x	x
COc1ccccc1NC(=O)c1ccc(Cl)c(S(=O)(=O)N2CCCCC2)c1	-18	9	1	-8	10*	14	3	3
COc1ccc(NC(=O)C2=CC(c3ccc(OC)cc3)=NS(=O)(=O)N2C)cc1	-19	1	1	-2	10*	11	17	7
COc1ccc2c(C)cc(=O)oc2c1C	10	-18	0	-36	-82	-265	x	x
SMILES	HGIII-sPLA2 inh	PLCg1 inh	KLK7 zymogen act	PLC-beta3 inh	ADAM17 inh	ADAM10 inh	ADAM10 ctr	ADAM17 confirm
O=C(/C=C/c1cccc([N+](=O)[O-])c1)NCCSCc1ccccc1Cl	-35	3	0	7	8.9*	19	27*	14*
CCOC(=O)C1=CCN(S(=O)(=O)c2ccccc2F)C1c1cccc(Br)c1 (configuration not stated)	-4	3	0	0	9.2*	13	17	9.5*
CCN1Cc2nnn(Cc3ccc(C)cc3)c2-c2ccccc2S1(=O)=O	-1	-1	0	0	-3	-2	x	x
CCCCCn1c(=NC(C)=O)c(C#N)cc2c(=O)n3ccccc3nc21	2	-84	6	-116	-181	i	x	x
COc1ccc([C@H]2OC(=O)C[C@H]2C(=O)N2CCN(C(=O)C3CCCO3)CC2)cc1OC (some centres not stated)	7	2	-1	1	-4	-7	x	x
O=C(NCc1ccc(Cl)cc1)C1CCCN(c2ncccn2)C1 (configuration not stated)	6	-5	0	-6	-6	-17	x	x
CCOC(=O)c1cc(OC(=O)c2ccccc2OC)n(-c2ccccc2)n1	4	4	0	2	11*	0	11	12*
Cc1ccc(C)c(OCCC(=O)OCC(=O)Nc2cccc(S(=O)(=O)N3CCCC3)c2)c1	-52	3	1	-2	8.8*	19	25*	13*
Clc1ccccc1CNc1ncnc2nc[nH]c12	3	-2	0	-1	-5	-8	x	x
COCCOc1ccc(C(F)(F)F)cc1NC(=O)CN1C(=O)NC(C)(c2ccc3c(c2)OCO3)C1=O (configuration not stated)	-35	5	0	-6	12*	18	19	12*
Cc1cccc(-c2cccc3c4c([nH]c23)[C@@H]2C[C@H](N(C)C(=O)Nc3ccccc3C)[C@H]([C@H](C)O)C(=O)N2CC4)c1	-26	-18	0	-17	-9	-31	x	x
O=C(NCCc1ccccc1)OCc1cn(Cc2cccc(F)c2F)nn1	-1	0	0	-2	-3	-1	x	x
C=C(C)CNC(=S)NNC(=O)CCn1c2ccc(Cl)cc2c2cc(Cl)ccc21	6	2	0	5	9.7*	19	37*	23*
